# Experimental data published in paper PMC5540273 (PLoS ONE, 2017).
# Experiments:
# Details in all cases: concentration: 1 μM, replicates: in singlicate; n = 1
# RIPK2 = tested on: RIPK2
# RIPK4 = tested on: RIPK4
# RIPK5 = tested on: RIPK5
# ROCK1 = tested on: ROCK1
# ROCK2 = tested on: ROCK2
# ROS1 = tested on: ROS1
# [1] = tested on: RPS6KA4(Kin.Dom.1-N-terminal)
# [2] = tested on: RPS6KA4(Kin.Dom.2-C-terminal)
# [3] = tested on: RPS6KA5(Kin.Dom.1-N-terminal)
# [4] = tested on: RPS6KA5(Kin.Dom.2-C-terminal)
# [5] = tested on: T1, RSK1(Kin.Dom.1-N-terminal)
# T1 construct: gene RPS6KA1
# [6] = tested on: T2, RSK1(Kin.Dom.2-C-terminal)
# T2 construct: gene RPS6KA1
# [7] = tested on: T3, RSK2(Kin.Dom.1-N-terminal)
# T3 construct: gene RPS6KA3
# [8] = tested on: T4, RSK2(Kin.Dom.2-C-terminal)
# T4 construct: gene RPS6KA3
# [9] = tested on: T5, RSK3(Kin.Dom.1-N-terminal)
# T5 construct: gene RPS6KA2
# [10] = tested on: T6, RSK3(Kin.Dom.2-C-terminal)
# T6 construct: gene RPS6KA2
# [11] = tested on: T7, RSK4(Kin.Dom.1-N-terminal)
# T7 construct: gene RPS6KA6
# [12] = tested on: T8, RSK4(Kin.Dom.2-C-terminal)
# T8 construct: gene RPS6KA6
# S6K1 = tested on: S6K1
# SBK1 = tested on: SBK1
# 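Also: KINOMEscan kinase panel screen.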
SMILES,%Inh (RIPK2),%Inh (RIPK4),%Inh (RIPK5),%Inh (ROCK1),%Inh (ROCK2),%Inh (ROS1),%Inh [1],%Inh [2],%Inh [3],%Inh [4],%Inh [5],%Inh [6],%Inh [7],%Inh [8],%Inh [9],%Inh [10],%Inh [11],%Inh [12],%Inh (S6K1),%Inh (SBK1)
FC(F)(F)c1ccc(-c2ncn(CCCN3CCOCC3)c2-c2ccncc2)cc1 [SB-217780],0%,61%,0%,27%,0%,0%,1%,11%,0%,0%,11%,6%,0%,28%,32%,19%,1%,44%,0%,13%
CN1C(=O)C(Nc2ccccc2)=C(c2ccccc2)C1=O [SB-300079],0%,5%,25%,7%,43%,0%,8%,0%,0%,9%,8%,0%,37%,0%,0%,0%,10%,12%,0%,0%
Cc1cccc(-c2nc(Nc3ccc4c(cnn4C)c3)c3ccccc3n2)n1 [GW876731],0%,10%,0%,41%,0%,12%,12%,0%,0%,0%,32%,0%,26%,0%,24%,0%,8%,0%,0%,10%
CCC(=O)c1c(-c2ccccc2)c2cc(Cl)ccc2c(=O)n1Cc1cc(C(=O)NC2CC2)n(C)n1,0%,0%,18%,11%,0%,0%,0%,6%,15%,1%,0%,8%,0%,30%,6%,0%,8%,0%,7%,0%
Nc1nc(N)c2nc(-c3ccccc3)[nH]c2n1 [SKF-12778],10%,66%,0%,26%,24%,10%,11%,0%,9%,0%,0%,0%,9%,9%,18%,0%,15%,1%,8%,10%
C[C@@H]1CC[C@H](C(=O)NC2CCCCC2)CN1c1cc(-c2ccc3c(N)n[nH]c3c2)nc(N)n1 [GSK2291363],5%,29%,0%,94.4%,93.1%,28%,5%,0%,32%,0%,31%,6%,32%,28%,23%,6%,11%,26%,8%,14%
CN1C(=O)C(Nc2cc(Cl)c(O)c(Cl)c2)=C(c2ccc(Cl)cc2)C1=O [SB-404321],0%,32%,0%,6%,0%,0%,0%,0%,0%,0%,0%,0%,5%,0%,0%,9%,0%,0%,17%,0%
Nc1n[nH]c2nnc(-c3ccccc3)c(-c3ccccc3)c12 [GW554060],0%,0%,0%,31%,31%,14%,10%,0%,12%,0%,0%,1%,4%,29%,4%,0%,10%,8%,0%,13%
CCC(=O)c1c(-c2ccccc2)c2cc(Cl)ccc2c(=O)n1Cc1cc(S(C)(=O)=O)n(CCC(C)(C)O)n1,14%,0%,3%,16%,0%,14%,3%,12%,20%,1%,0%,0%,9%,0%,11%,5%,39%,23%,0%,0%
Cc1cc(Nc2nc(-c3cccc(C)n3)nc3ccccc23)ccn1 [GW872411],14%,0%,0%,27%,0%,0%,2%,0%,0%,16%,23%,0%,24%,0%,0%,7%,0%,0%,7%,0%
Nc1ncnc2c1ncn2-c1ccc(Cl)cc1 [AH2635],2%,2%,0%,30%,0%,23%,20%,0%,0%,8%,9%,4%,0%,0%,0%,0%,0%,46%,0%,0%
Cc1ccc(-c2ccc3c(ccc4sc5c(c43)NC[C@@H](C)N=C5N(C)C)n2)cn1,0%,0%,0%,0%,0%,0%,0%,0%,0%,0%,0%,0%,0%,0%,0%,0%,0%,0%,0%,0%
COc1cccc(C2=C(Nc3cccc(C(=O)O)c3)C(=O)NC2=O)c1 [SB-390770],7%,0%,0%,25%,7%,32%,0%,0%,32%,0%,0%,0%,4%,15%,8%,0%,20%,10%,6%,18%
COc1ccc(-n2cnc3c(N)ncnc32)cc1 [SKF-97236],15%,9%,10%,5%,20%,0%,12%,0%,15%,0%,0%,0%,11%,22%,9%,0%,9%,36%,9%,13%
Cc1ccc(Oc2ccc(Nc3ncnc4cc[nH]c34)cc2C)cn1,8%,36%,14%,0%,0%,11%,0%,1%,16%,2%,5%,8%,0%,0%,16%,16%,9%,6%,7%,44%
COC(=O)c1c(-c2ccccc2)c2cc(Br)ccc2c(=O)n1Cc1ccc(NC(=O)CCC(=O)O)cc1,12%,20%,21%,8%,0%,0%,0%,9%,23%,0%,0%,5%,0%,29%,16%,15%,0%,26%,0%,1%
CCCNC(=O)Nc1ccc(Oc2ncnc3ccn(C)c23)cc1,0%,13%,34%,0%,6%,0%,0%,0%,23%,6%,14%,13%,27%,0%,0%,5%,25%,0%,0%,20%
Cc1ccccc1COc1cc(-n2cnc3cc(Cl)ccc32)sc1C(N)=O [GW813349],12%,15%,0%,8%,6%,0%,10%,22%,0%,5%,16%,0%,2%,49%,5%,0%,0%,42%,8%,0%
COc1ccc(Nc2nccc(N3CCC(NS(=O)(=O)c4ccc(NC(C)=O)cc4)C3)n2)cc1 (centres unmarked) [GSK1379729],100%,0%,0%,36%,18%,3%,0%,0%,27%,0%,0%,0%,0%,18%,6%,0%,0%,5%,0%,4%
